D3 antag – antagonists of human D3 dopamine receptor; D3R cells, DiscoveRx beta-arrestin luminescence, antagonist mode; stronger effect = lower value; max response, negative = inhibition, %; actives 2.5% (n = 360,000); AID 652054; in the data active = max response below about -50%; inconclusive = no clear call, values can overlap the other calls; note: % is set by controls: 0 for no effect and ±100 for the full control effect
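Cells expressing the human receptor were seeded at 1500 cells/well, incubated overnight at 37 degrees C in 5% CO2, then exposed to library compounds with dopamine controls for 90 minutes at 37 degrees C before luminescent detection.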
IL1B secr inh – inhibitors of inflammasome signaling (IL-1 beta secretion); actives 4.7% (n = 360,000); activity change, % at 57.5 µM; AID 743279; THP-1 LPS/ATP IL-1B secretion, AlphaLISA, 16 h; stronger effect = lower value; in the data active = activity change below about -50%; inconclusive = mostly about -30% to -49%; note: % is set by controls: 0 for no effect and ±100 for the full control effect
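Secreted IL-1B measured by AlphaLISA bead assay after 16 h compound exposure of THP-1 cells; compounds (final up to 57.5 uM) added 1 h before LPS (250 ng/mL) and ATP (1.25 mM) stimulation; lower signal means less secretion.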
ClpP mod – qHTS Assay for Activators of ClpP; actives 1.9% (n = 340,000); Potency, µM (top dose mostly 57.5 µM), for the others: top-dose activity change, negative = active; purified B. subtilis ClpP, FRET peptide cleavage, 20 min; active = well fitted falling curve with a large enough effect; inconclusive = small, poorly fitted or top-dose-only effect; inactive = no such curve, though single readings can be large or run the other way; note: potency is the fitted concentration of half-maximal effect; the source files actives as falling curves though it sought activators and does not explain the sign; nearly all actives have a fitted effect of over 65% in size
Target sequence (P80244 whole entry, looked up): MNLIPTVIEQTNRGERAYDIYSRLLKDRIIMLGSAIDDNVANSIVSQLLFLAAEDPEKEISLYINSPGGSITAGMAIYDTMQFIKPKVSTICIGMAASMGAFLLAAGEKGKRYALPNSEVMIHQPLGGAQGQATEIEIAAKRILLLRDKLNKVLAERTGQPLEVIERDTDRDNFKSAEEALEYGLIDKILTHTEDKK
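Buffer: 100 mM Tris/HCl pH8, 100 mM KCl, 0.05% low protease BSA, 2.5% glycerol, 0.01% Tween-20. ClpP 10 microg/mL final; 20 min RT; delta FRET normalized to ADEP and DMSO controls.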
D3 ag – agonists of human D3 dopamine receptor; AID 652048; max activation, %; D3R DiscoveRx beta-arrestin cells, luminescence, 90 min; actives 0.58% (n = 410,000); P35462; in the data active = max activation above about 30%; note: 0% is about no effect
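Agonist-mode cell screen: cells plated at 1500/well and incubated overnight at 37 °C, then exposed to library compounds for 90 min at 37 °C. Detection reagent was added for 30–60 min at room temperature, and luminescence was read.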
DT40 TDP1 CPT – DT40-hTDP1 cell growth loss with CPT; chicken DT40 Tdp1-/-;hTDP1 cells + 20 nM CPT, ATP luminescence, 48 h; Potency, µM (titrated, usually from 46.2 µM), inactives show at the top dose activity change, negative = growth inhibition, usual class: inhibitors; actives 12% (n = 420,000); note: potency is the fitted concentration of half-maximal effect; % is set by controls: 0 for no effect and ±100 for the full control effect; nearly all actives have a fitted effect of over 55% in size
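Chicken DT40 Tdp1-/- cells complemented with human TDP1, 400 cells/well, exposed to compounds plus 20 nM camptothecin for at least 48 h at 37 C; viability read as ATP content by CellTiter-Glo luminescence.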
TDP1 cell noCPT – qHTS for Inhibitors of human tyrosyl-DNA phosphodiesterase 1 (TDP1): qHTS in cells in absence of CPT. DT40 Tdp1-/- hTDP1 cells, no CPT, ATP luminescence, 48 h. Potency, µM (top dose mostly 46.2 µM), for the others: top-dose activity change, negative = growth inhibition, hits mostly inhibitors. AID 686978, 2013. actives 15% (n = 420,000); note: potency is the fitted concentration of half-maximal effect; % is set by controls: 0 for no effect and ±100 for the full control effect; nearly all actives have a fitted effect of over 55% in size
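Stably hTDP1-transfected Tdp1-null chicken DT40 cells were treated with library compounds minus camptothecin and grown for at least 48 hr at 37 °C, after which cellular ATP was quantified by luminescence.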
* marks the source's active call; other numbers are inactive results; ? = inconclusive; nt = not tested or not shown. This is a sample that favours compounds with a hit; in the whole collection about 21% have one here. Unless noted, calls come from the whole dose curve; as a rule, active = well fitted inhibition curve with a large enough effect; inconclusive = small, poorly fitted or top-dose-only effect; inactive = flat fitted curve, though single readings scatter.

SMILES	D3 antag	IL1B secr inh	ClpP mod	D3 ag	DT40 TDP1 CPT	TDP1 cell noCPT
O=C(CNS(=O)(=O)c1ccccc1)Nc1ccc(C(F)(F)F)cc1	6	-1	1%	9	16µM*	16µM*
Oc1ccccc1C(Nc1nccs1)c1ccc2cccnc2c1O (stereo not given)	-8	68	nt	33*	3.7µM*	2.6µM*
CCOc1ccc2nc(NC(=O)CS(=O)(=O)c3ccc(Cl)cc3)sc2c1	nt	nt	-2%	29	?	16µM*
CC(=O)C1=C(O)C(=O)N(c2cc(C(C)(C)C)on2)C1c1ccc(C(C)C)cc1 (stereo not given)	8	8	2%	-3	?	26µM*
Cc1ccc(-c2cc(C(=O)Oc3ccc(C#N)cc3)no2)cc1	nt	nt	-2%	-7	-27%	?
O=C(N=Nc1c(O)[nH]c2ccc(F)cc12)C1COc2ccccc2O1 (stereo not given)	2	55	1%	-3	-12%	-1%
Cc1ccccc1OCc1ccc(C(=O)N2CCOCC2)o1	-4	-4	nt	-4	13%	-16%
COc1ccc(NC(=O)c2cc(C3CCCCN3C(=O)CCc3ccccc3)on2)c(C)c1 (stereo not given)	10	-3	2%	-3	?	?
CCOC(=O)N1CCC(NC(=O)c2cnn(-c3ccc(C)cc3)c2C2CCN(C(=O)OC(C)(C)C)CC2)CC1	nt	nt	1%	10	21µM*	?
Cc1nc(SCC(=O)N2CCC(Cc3ccccc3)CC2)[nH]c(=O)c1C	?	9	-1%	-29	16µM*	23µM*
CN1CCN(C(=O)c2ccc(CNS(=O)(=O)c3ccc(F)c(Cl)c3)cc2)CC1	-11	-8	-3%	-3	?	-17%
CCCc1cc(C(=O)Nc2c(C)nn(Cc3ccc(Cl)c(Cl)c3)c2C)no1	nt	nt	0%	13	13µM*	26µM*
Cc1ccc(Cl)cc1NS(=O)(=O)c1ccccc1	-6	18	nt	-9	-6%	?
CCn1c(O)c(N=NC(=O)CNc2cccc(C)c2)c2ccccc21	11	46	nt	-1	12%	?
Cn1nc(-c2ccc(C(=O)NCC3CCCO3)cc2)c2ccccc2c1=O (stereo not given)	25	30	0%	-10	?	?
OC(c1ccc(Cl)cc1Cl)C(Cc1cccnc1)n1cncn1 (stereo not given)	-75*	1	0%	1	-5%	-5%
O=C(NC(=O)c1ccc(F)cc1)Nc1nc(-c2cccs2)cc(C(F)(F)F)n1	-20	-10	4%	1	?	?
O=S(=O)(c1ccc(Cl)cc1)c1nc(-c2ccco2)oc1SCc1ccccc1F	nt	nt	-4%	-18	23µM*	16µM*
C/C(=N/NC(=O)c1cccs1)c1cccs1	3	-14	nt	4	-11%	-8%
COc1cc(C=C(C#N)c2ccc([N+](=O)[O-])cc2)ccc1O	-52*	-8	-1%	-17	?	?
CCOC(=O)C(C)(C)N(Cc1cccc(C)c1)S(=O)(=O)c1ccc(Cl)c([N+](=O)[O-])c1	-10	?	-3%	14	23µM*	15µM*
O=C(CBr)c1ccc(Oc2ccc(C(=O)C[n+]3ccccc3Cl)cc2)cc1	nt	nt	-26%	nt	?	?
Cn1cc(S(=O)(=O)c2ccccc2)c(=O)c2cc(F)c(N3CCCCCC3)cc21	nt	nt	?	-8	?	?
O=C(COC(=O)/C=C/c1ccc(OC(F)F)cc1)Nc1cccc(S(=O)(=O)N2CCOCC2)c1	-17	-11	nt	-8	?	21µM*
CCS(=O)(=O)NCC(c1cccnc1)N1CCN(c2ccccc2OC)CC1 (stereo not given)	-6	-10	0%	3	-14%	-15%
COc1cccc(-c2nn(-c3ccc(F)cc3)cc2C(=O)NCC2CCCO2)c1 (stereo not given)	9	-9	-2%	-13	23µM*	23µM*

Source: PubChem
